ERa coact pot – enhances coactivator binding to human estrogen receptor alpha; P03372; TR-FRET ERalpha-LBD/SRC-Cy5 coactivator binding, 2 h; 100 = basal binding, no effect; coactivator binding (% of control), % at 25.6 µM; 86,000 tested, 1.3% active; in the data active = activity above about 200%;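 also: binding measured in presence of low estradiol as agonist stimulus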
ERb coact inh – blocks coactivator binding to human estrogen receptor beta. TR-FRET ER-beta LBD / SRC1-Cy5 peptide binding; receptor agonist-loaded with 1 µM estradiol. AID 633. inhibition, % at 25.6 µM. 86,000 tested, 1.3% active;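 active = compounds whose percent inhibition of the receptor-coactivator binding signal exceeds about 50% in the single-dose screen, limit read from the data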
PLK1 PBD inh – blocks phosphopeptide binding to human Plk1 polo box domain; P53350; Plk1 PBD phosphopeptide binding, fluorescence polarization; inhibition, %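 (tested at about 20 µM)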; 97,000 tested, 0.13% active; in the data active = inhibition above about 34%, passing the limit was not always enough
PLK1 inh – inhibitors of human PLK1 kinase. inhibition, % at 10 µM. 97,000 tested, 0.53% active. recombinant PLK1 kinase, TR-FRET peptide phosphorylation. P53350;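 active = inhibition of 50% or more in the single-concentration screen; inactive = inhibition below 50%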
ERa SRC1 inh – ER-alpha (human) coactivator binding inhibition; P03372; TR-FRET ER-alpha LBD / SRC-1 peptide, estradiol-bound; inhibition, % at 25.6 µM; 86,000 tested, 1.7% active; AID 629; in the data active = inhibition above about 50%
Smad3 inh – blocks human Smad3 binding to FoxH1 peptide; P84022; TR-FRET Smad3/Dy647-FoxH1 peptide binding, europium anti-His; inhibition, % at 25 µM; 88,000 tested, 0.29% active; AID 630;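 active = compounds that reduce the energy-transfer binding signal between the protein and its labelled peptide by more than half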
Target sequence (P84022 whole entry, looked up): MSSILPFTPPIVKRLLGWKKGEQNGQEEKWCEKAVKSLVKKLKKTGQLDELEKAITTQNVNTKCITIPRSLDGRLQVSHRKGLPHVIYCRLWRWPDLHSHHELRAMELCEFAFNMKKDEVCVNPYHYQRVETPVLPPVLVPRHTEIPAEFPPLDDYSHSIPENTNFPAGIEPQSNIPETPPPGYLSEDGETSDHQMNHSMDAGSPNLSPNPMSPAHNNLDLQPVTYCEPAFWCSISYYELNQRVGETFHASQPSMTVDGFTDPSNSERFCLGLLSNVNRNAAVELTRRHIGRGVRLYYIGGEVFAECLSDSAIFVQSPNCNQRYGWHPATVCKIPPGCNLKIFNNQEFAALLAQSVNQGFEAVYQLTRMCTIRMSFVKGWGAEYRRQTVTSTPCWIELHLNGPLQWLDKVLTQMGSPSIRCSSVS
Numbers stand for hits; n = inactive; x = not tested or not shown; [ ] = another dose, or the depositor's remark. In the library only some 3.3% were active in any assay of this set; here they are far more common.

SMILES | ERa coact pot | ERb coact inh | PLK1 PBD inh | PLK1 inh | ERa SRC1 inh | Smad3 inh
O=C(c1n[nH]c2ccccc12)N1CCN(S(=O)(=O)c2ccc3ccccc3c2)CC1 | n | n | n | n | n | n
Cc1ccc2cc(C#N)c(SCC(=O)NCc3ccco3)nc2c1 | 237.3 | n | n | n | 54.7[fluorescence artefact?] | n
Cc1ccc2cc3cc(C(=O)NCc4ccco4)oc3nc2c1 | n | n | n | n | 52.8[fluorescence artefact?] | n
CCCCn1c(N)c(-c2nc3ccccc3s2)c2c([N+](=O)[O-])nn(C)c(=O)c21 | x | x | n | n | x | x
CCSc1nnc(NC(=O)CSc2nc(CC)nc3c2c(=O)n(C)c(=O)n3C)s1 | 253.6 | n | n | n | n | n
Cc1cc(N)ccc1-n1c(C)ccc1C | n | n | x | x | n | n
CNS(=O)(=O)c1ccccc1C(=N)c1ccccc1 | x | x | x | x | x | n
N#Cc1cc(Oc2cccnc2)c(Oc2cccnc2)cc1C#N | n | 61[fluorescence artefact?] | n | n | n | n
Cn1c(N2CCCCC2)cc(=O)n(C)c1=O | n | 96.2[fluorescence artefact?] | n | n | n | n
Cc1ccc2[nH]c3c(=O)n(CCC4=CCCCC4)cnc3c2c1 | 335.2[fluorescence artefact?] | n | n | n | n | n
N#Cc1c(NC(=O)CN2CCN(S(=O)(=O)c3ccc4c(c3)OCCO4)CC2)sc2c1CCC2 | n | 53.4[fluorescence artefact?] | n | n | 68.7[fluorescence artefact?] | n
O=c1cc(CN2CCN(c3ccccc3)CC2)c2cc(O)c(-c3ccccc3)cc2o1 | n | n | n | n | 79.0[fluorescence artefact?] | n
COC(=O)CC1Oc2ccccc2N(Cc2ccccc2)C1=O (stereo not given) | n | n | x | x | n | n
Cc1cc(C)c2c(n1)nn1c(N3CCN(c4ccccc4C)CC3)cc(C)nc21 | 402[fluorescence artefact?] | n | n | n | n | n
Cc1cccc(NC(=O)CSc2nnc(-c3ccco3)c(-c3ccco3)n2)c1C | n | 77[fluorescence artefact?] | n | n | 74[fluorescence artefact?] | n
COc1ccc(-c2cc3nc4c(c(N5CCC6(CC5)OCCO6)n3n2)CCCC4)cc1 | n | n | x | x | n | n
Cc1nn2c(-c3cccc(NC(=O)CSc4nc5ccccc5o4)c3)nnc2c2ccccc12 | n | 55.3 | n | n | 68.9[fluorescence artefact?] | n
CC(C)c1nc2sc3c(NCc4ccco4)ncnc3c2c2c1COC(C)(C)C2 | n | n | n | n | 54[fluorescence artefact?] | n
N[C@@H](Cc1ncccn1)C(=O)O | x | x | x | x | x | n
Cc1cc(C)cc(-n2nnc(C(=O)NCc3ccccc3Cl)c2N)c1 | n | n | n | n | n | n
COc1cc(/C=C2/C(=N)N3C=CSC3=NC2=O)ccc1OCCCOc1ccccc1C | n | 72[fluorescence artefact?] | n | n | 71 | n
CCCCc1c(O)nc(SCC(=O)NCCc2ccc(OC)c(OC)c2)[nH]c1=O | n | n | n | n | n | n
CCOC(=O)N1CCC(Nc2c(N3CCN(c4cccc(C(F)(F)F)c4)CC3)c(=O)c2=O)CC1 | n | 63[fluorescence artefact?] | n | n | n | n
O=S(=O)(NCc1csc(-c2cccnc2)n1)c1ccc(Cl)s1 | n | 53.5 | n | n | 65.0 | n
COc1nc(-c2ccccc2)ccc1-c1noc(-c2ccc(F)cc2)n1 | n | n | x | x | n | n
SMILES | ERa coact pot | ERb coact inh | PLK1 PBD inh | PLK1 inh | ERa SRC1 inh | Smad3 inh
Cc1cc(C)nc(SCCc2cccc[n+]2C)n1 | x | x | x | x | x | n
O=c1cc(CN2CCN(Cc3ccccc3)CC2)c2cc(Cl)ccc2o1 | n | 60.0[fluorescence artefact?] | n | n | n | n
CCO[P@]1(=O)OC[C@@H]2O[C@H](n3cnc4c(N)ncnc43)[C@H](O)[C@H]2O1 | x | x | x | x | x | n
NCOC(=O)Cc1ccc(Br)cc1 | x | x | x | x | x | 73.4
Cc1cccc(-c2nc(CSCC(=O)N3CCN(c4ccccn4)CC3)c(C)o2)c1 | n | n | n | n | n | n
COc1cc(NC(=O)c2noc3c2CCC3)c(OC)cc1Cl | n | 86[fluorescence artefact?] | x | x | 88[fluorescence artefact?] | n
CCCCSc1nc2c(cnn2-c2ccc(F)cc2)c(=O)[nH]1 | 209[fluorescence artefact?] | n | n | n | n | n
O=c1c[n+](CCCC[n+]2cc(=O)o[nH]2)[nH]o1 | x | x | x | x | x | n
COc1cccc2cc(C(=O)Nc3cccc(C)n3)c(=O)oc12 | 253 | n | x | x | n | n
COc1ccc(-n2c(SCCC(=O)O)nnc2-c2ccncc2)cc1 | n | n | n | n | n | n
COc1cccc(-c2cc3nc(-c4ccccc4)cc(N4CCC5(CC4)OCCO5)n3n2)c1 | 210 | n | n | n | n | n
N#Cc1c(-c2ccccc2)cc(-c2ccco2)c(C#N)c1N | n | 56.5 | n | n | 80.3 | n
CCSc1nnc([C@H](Cc2ccccc2)NC(=O)OC(C)(C)C)o1 | n | n | n | n | n | n
CCSc1cnn(-c2ccccc2)c(=O)c1SCC | n | n | n | n | n | n
COc1ccc(-c2nnc(SCC(=O)Nc3ccccc3)n2C)cc1 | n | n | n | n | n | n
Cc1cc(C2N=C(N)Nc3nc4ccccc4n32)c(C)n1-c1ccccc1Cl (stereo not given) | n | n | x | x | n | n
N#Cc1sc2nc(-c3ccccc3)cc(-c3ccco3)c2c1N | n | 76.2[fluorescence artefact?] | n | n | 88.5[fluorescence artefact?] | n
CCOC(=O)c1cc(-c2nnc(-c3ccc(Oc4ccccc4)cc3)o2)c(C)nc1C | n | n | n | n | n | n
COc1ccc(C2c3c(oc4ccccc4c3=O)C(=O)N2CCCN2CCOCC2)cc1 (stereo not given) | n | n | n | n | n | n
Cc1[nH]nc2c1C(c1ccc3c(c1)OCO3)C(C#N)=C(N)O2 (stereo not given) | n | n | n | n | n | n
CN1CCCC(OC(=O)c2ccc3c(c2)OCCO3)C1 (stereo not given) | n | 60 | n | n | n | n
CC(C)(C)OC(=O)N[C@@H](Cc1ccccc1)c1nnc(SCC(=O)O)o1 | n | 91.9[fluorescence artefact?] | n | n | n | n
O=C(O)c1cn(-c2ccc(F)c(F)c2)c2c(F)c(F)c(F)c(F)c2c1=O | x | x | n | n | x | x
Cc1ccc(S(=O)(=O)c2nc(-c3ccc(F)cc3)oc2SCC(=O)NCC2CCCO2)cc1 (stereo not given) | 310[fluorescence artefact?] | n | n | n | n | n
O=C(CSc1nc2ccccc2c2nc3ccccc3n12)NCc1ccco1 | n | n | n | n | 73.5[fluorescence artefact?] | n
SMILES | ERa coact pot | ERb coact inh | PLK1 PBD inh | PLK1 inh | ERa SRC1 inh | Smad3 inh
Cc1nnc(NC(=O)c2c(-c3ccccc3)noc2C)s1 | n | n | n | n | n | n
Cc1sc2ccccc2[n+]1CCC(=O)O | x | x | x | x | x | 72.5
CCCCSc1cnn(-c2ccccc2)c(=O)c1SCCCC | 202 | n | n | n | n | n
CCOc1ccc(C(=O)CCN2CCCCC2)cc1 | n | 59 | x | x | n | n
CCOc1cc(NC(=O)CC(C)C)c(OCC)cc1NC(=O)CCn1nnc2ccccc21 | x | x | n | n | x | x
CCOc1ccc(CC2S/C(=N/c3ccccn3)NC2=O)cc1 (stereo not given) | 331 | n | n | n | n | n
